The nature of assay [1]: qHTS assay to test for compound auto fluorescence at 535 nm (green) in HEK293 cells (AID 720680). For orientation: In qHTS, concentration-response curves come from the screen itself.
Assay [2] is described as follows: qHTS assay to test for compound auto fluorescence at 460 nm (blue) in HEK293 cell free culture (AID 720681). The procedure, abridged:
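Compounds were added to cell-free DMEM with 10% FBS and fluorescence read directly. The blue channel used 405 nm excitation and 460 nm emission, with triamterene as the reference fluorophore.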

The nature of assay [3]: qHTS assay to test for compound auto fluorescence at 590 nm (red) in HEK293 cell free culture (AID 720683). The procedure, abridged:
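Cell-free wells of DMEM with 10% FBS received compound, and intrinsic fluorescence was read at excitation/emission 540/590 nm. Values expressed as equivalence to Rose Bengal sodium.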

The nature of assay [4]: qHTS assay to test for compound auto fluorescence at 590 nm (red) in HepG2 cell free culture (AID 720684). In short, it runs like this: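 Auto fluorescence equivalency versus Rose Bengal sodium, red channel Ex/Em 540/590 nm; compounds in cell-free MEM/10% FBS; DMSO vehicle control.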
Assay [5] in a line: qHTS assay to test for compound auto fluorescence at 535 nm (green) in HepG2 cell free culture (AID 720686).
Assay [6] is described as follows: qHTS assay to test for compound auto fluorescence at 460 nm (blue) in HepG2 cells (AID 720687). In short, it runs like this: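 HepG2 cells in MEM with 10% FBS, attached overnight at 37 C, were exposed to compound or DMSO for 1 hr at 37 C, 5% CO2. Blue fluorescence was read at 405/460 nm, with triamterene as reference fluorophore.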
For assay [7], the target named is Glucocorticoid receptor (Homo sapiens) (UniProt P04150). The assay can be described thus: qHTS assay to identify small molecule agonists of the glucocorticoid receptor (GR) signaling pathway (AID 720691; active = well fitted activation curve with a large enough effect in the signal ratio in the repeat runs, not every such curve was filed as active; the % refers to the signal ratio). In short, it runs like this:
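Compounds in DMSO, alongside positive controls, were added to GR-bla HeLa reporter cells and incubated 18 h at 37 C; GRE-driven beta-lactamase was detected by fluorescence after 2 h with FRET substrate at room temperature.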

Assay [8] is described as follows: qHTS assay for identifying genotoxic compounds that show differential cytotoxicity against isogenic chicken DT40 cell lines with known DNA damage response pathways - wild type cell line (AID 743012). Also: nearly all actives have a fitted effect of over 60% in size. Also: potency is read from the fitted curve at half-maximal effect. In short, it runs like this:
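Viability of DNA repair-proficient chicken DT40 cells was assessed by CellTiter-Glo luminescence following 40 h compound exposure at 37 C/5% CO2.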

The nature of assay [9]: qHTS assay to identify small molecule antagonists of the androgen receptor (AR) signaling pathway using the MDA cell line - cell viability counter screen (AID 743041; also: nearly all actives have a fitted effect of over 45% in size). In short, it runs like this:
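Compound exposure lasted 16 h at 37C in MDA-kb2 AR-luc cells stimulated with R1881. Protease-based CellTiter-Fluor reagent was applied for the final 30 min and fluorescence measured.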

Assay [10] is described as follows: qHTS assay to test for compound auto fluorescence at 460 nm (blue) in HepG2 cell free culture (AID 720685). The procedure, abridged:
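Cell-free plates of MEM plus 10% FBS received 23 nL compound or DMSO vehicle; blue-channel (405/460 nm) intensity scored against triamterene as reference fluorophore.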

A short description of assay [11]: qHTS assay to identify small molecule antagonists of the glucocorticoid receptor (GR) signaling pathway - cell viability counter screen (AID 720693). Also: nearly all actives have a fitted effect of over 55% in size.
A short description of assay [12]: qHTS assay for identifying genotoxic compounds that show differential cytotoxicity against isogenic chicken DT40 cell lines with known DNA damage response pathways - Rev3 mutant cell line (AID 743014). Also: nearly all actives have a fitted effect of over 55% in size. Also: potency is read from the fitted curve at half-maximal effect.
Assay [13] in a line: qHTS assay for identifying genotoxic compounds that show differential cytotoxicity against isogenic chicken DT40 cell lines with known DNA damage response pathways - Rad54/Ku70 mutant cell line (AID 743015). Also: nearly all actives have a fitted effect of over 60% in size. Also: potency is read from the fitted curve at half-maximal effect.
A short description of assay [14]: qHTS assay to identify small molecule antagonists of the androgen receptor (AR) signaling pathway - cell viability counter screen (AID 743033; also: nearly all actives have a fitted effect of over 45% in size).
Assay [15] has as its target Androgen receptor (Homo sapiens) (UniProt P10275). Kind of assay: qHTS assay to identify small molecule antagonists of the androgen receptor (AR) signaling pathway using the MDA cell line (AID 743042; also: nearly all actives have a fitted effect of over 55% in size). The procedure, abridged: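 MDA-kb2 breast carcinoma cells carrying MMTV-luciferase (AR/GR responsive) were co-treated with compounds and the agonist R1881 for 16 h at 37C. Inhibition read as ONE-Glo luminescence; CellTiter-Fluor fluorescence measured in parallel for cytotoxicity.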

Assay [16] deals with Glucocorticoid receptor (Homo sapiens) (UniProt P04150). The assay can be described thus: qHTS assay to identify small molecule antagonists of the glucocorticoid receptor (GR) signaling pathway (AID 720692; active = well fitted inhibition curve with a large enough effect in the signal ratio in the repeat runs, not every such curve was filed as active; the % refers to the signal ratio; also: potency is read from the fitted curve at half-maximal effect). In short, it runs like this: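 In a 1536-well cell format, compounds were added 4 h after seeding GR-bla HeLa cells, together with dexamethasone at 5 nM final; reporter activity was measured by FRET-substrate fluorescence following 18 h at 37 C.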

Several values for one entry are separate records, joined by “and”; a condition that tells them apart may be missing. Equal entries are not always repeated. Inconclusive results are not listed. A structure can be active in one record and inactive in another. Activity calls are given as the source filed them. Unless noted, calls follow the shape of the dose curve; as a rule, active = well fitted curve in the direction sought with a large enough effect in the repeat runs; inconclusive = weak or mixed curves; inactive = no such curve, though single readings can be large; an effect the other way counts as inactive or inconclusive.
% is scaled to controls: 0 for no effect and ±100 for the full control effect.

Sequence of Glucocorticoid receptor (Homo sapiens) (P04150 whole entry, looked up): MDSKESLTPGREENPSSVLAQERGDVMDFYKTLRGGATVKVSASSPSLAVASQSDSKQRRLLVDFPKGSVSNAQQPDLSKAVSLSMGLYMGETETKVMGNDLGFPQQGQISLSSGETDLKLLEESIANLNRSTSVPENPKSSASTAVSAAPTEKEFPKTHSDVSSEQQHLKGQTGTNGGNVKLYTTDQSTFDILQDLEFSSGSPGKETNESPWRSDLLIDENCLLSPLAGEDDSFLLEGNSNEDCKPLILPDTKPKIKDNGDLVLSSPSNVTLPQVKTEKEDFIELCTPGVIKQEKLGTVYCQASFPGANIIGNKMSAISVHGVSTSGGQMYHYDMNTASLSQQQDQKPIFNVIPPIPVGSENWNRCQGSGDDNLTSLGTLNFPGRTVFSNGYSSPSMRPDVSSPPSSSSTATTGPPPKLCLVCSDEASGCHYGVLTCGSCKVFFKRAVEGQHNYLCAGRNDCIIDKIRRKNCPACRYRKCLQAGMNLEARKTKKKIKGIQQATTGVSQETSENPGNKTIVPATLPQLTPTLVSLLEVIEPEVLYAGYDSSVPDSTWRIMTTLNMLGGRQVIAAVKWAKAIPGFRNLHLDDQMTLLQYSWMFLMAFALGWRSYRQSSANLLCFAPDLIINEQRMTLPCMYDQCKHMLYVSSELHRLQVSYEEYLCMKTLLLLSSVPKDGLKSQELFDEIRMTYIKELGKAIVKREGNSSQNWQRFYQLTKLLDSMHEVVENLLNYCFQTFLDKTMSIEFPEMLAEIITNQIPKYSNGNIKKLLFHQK
Sequence of Androgen receptor (Homo sapiens) (P10275 whole entry, looked up): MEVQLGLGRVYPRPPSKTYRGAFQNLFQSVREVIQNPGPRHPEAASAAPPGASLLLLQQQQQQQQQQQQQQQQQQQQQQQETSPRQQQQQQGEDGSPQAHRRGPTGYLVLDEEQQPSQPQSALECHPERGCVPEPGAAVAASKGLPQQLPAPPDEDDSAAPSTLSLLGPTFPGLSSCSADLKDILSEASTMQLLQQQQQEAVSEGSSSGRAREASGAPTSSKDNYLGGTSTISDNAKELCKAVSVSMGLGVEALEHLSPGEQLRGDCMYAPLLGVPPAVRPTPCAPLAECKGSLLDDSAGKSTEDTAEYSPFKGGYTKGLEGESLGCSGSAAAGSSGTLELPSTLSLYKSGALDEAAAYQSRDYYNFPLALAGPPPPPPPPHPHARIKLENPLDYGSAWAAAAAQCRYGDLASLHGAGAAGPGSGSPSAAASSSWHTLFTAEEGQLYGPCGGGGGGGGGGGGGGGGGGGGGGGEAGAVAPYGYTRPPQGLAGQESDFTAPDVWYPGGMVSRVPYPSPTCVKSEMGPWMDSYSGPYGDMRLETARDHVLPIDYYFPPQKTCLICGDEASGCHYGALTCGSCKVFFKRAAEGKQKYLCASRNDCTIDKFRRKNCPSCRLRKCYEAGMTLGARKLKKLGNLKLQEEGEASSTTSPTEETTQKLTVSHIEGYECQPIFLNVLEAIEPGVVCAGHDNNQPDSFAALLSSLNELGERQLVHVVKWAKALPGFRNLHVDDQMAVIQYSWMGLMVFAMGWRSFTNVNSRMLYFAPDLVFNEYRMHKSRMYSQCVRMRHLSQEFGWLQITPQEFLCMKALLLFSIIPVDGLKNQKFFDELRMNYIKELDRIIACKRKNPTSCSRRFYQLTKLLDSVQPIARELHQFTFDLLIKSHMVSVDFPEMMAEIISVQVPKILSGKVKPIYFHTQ

With `OC[C@H]1O[C@@H](n2cnc3c(=S)nc[nH]c32)[C@H](O)[C@@H]1O`, the compound was called inactive in assay [1], in [3], in assay [4] and in assay [5]. The Potency result in [2], in assay [6], in assay [7] and in assay [9] was “inactive” throughout. The Potency in [8] is 13.3 µM (active).

On to `CCCCCCCC/C=C\CCCCCCCCCCCC(=O)O`, for which the result in [1], in assay [3], in assay [4] and in assay [5] was inactive. The Potency entry in assay [2], in assay [10], in assay [6], in assay [11], in assay [8] and in [12] was “inactive” each time. Also, the Potency result in assay [13], in assay [14], in assay [9] and in assay [15] was “inactive” in each case.

In the case of `C[C@]1(Cn2ccnn2)[C@H](C(=O)O)N2C(=O)C[C@H]2S1(=O)=O`, the outcome in assay [1], in [3], in [4] and in [5] was inactive. The Potency entry in [2], in [10], in assay [6], in assay [11], in [8] and in assay [12] was “inactive” throughout. Moreover, the Potency entry in assay [13], in assay [14] and in assay [9] was “inactive” throughout.

For the compound `Cc1ccc(C(C)(C)O)cc1`, the compound was classed as inactive in assay [1], in assay [3], in assay [4] and in assay [5]. Moreover, the Potency result in assay [2], in assay [10], in [6], in assay [7], in [16] and in assay [11] was “inactive” throughout. Further, the Potency entry in [12], in assay [13], in [14] and in assay [9] was “inactive” each time.

`C=Cc1ccc(S(=O)(=O)O)cc1`: the compound was classed as inactive in [1], in assay [3], in assay [4] and in assay [5]. Further, the Potency entry in assay [2], in [10], in assay [6], in assay [7], in assay [11] and in assay [14] was “inactive” in each case. Further, the Potency result in assay [9] is “inactive”. Moreover, the Potency entry in assay [16] was “inactive and 19.5 µM (active)”; in assay [8], “inactive and 30.6 µM (active)”; in assay [12], “inactive and 38.6 µM (active)”; in assay [13] it was “inactive and 2.17 µM (active)”.

Regarding `C=C1c2cccc(O)c2C(O)=C2C(=O)[C@]3(O)C(O)=C(C(N)=O)C(=O)[C@@H](N(C)C)[C@@H]3[C@@H](O)[C@H]12`, the fluorescence, % of fluorescein in assay [1] is 0.0422% [at 18.6 µM] (inactive). Also, the fluorescence, % of fluorescent control is 1.43% [at 18.6 µM] (inactive) in [2], 0.464% [at 18.6 µM] (inactive) in assay [3], 1.61% [at 18.6 µM] (inactive) in assay [10] and 1.19% [at 18.6 µM] (inactive) in assay [6]. In addition, the fluorescence, % of fluorescein control in assay [5] was -0.0019% [at 18.6 µM] (inactive). The Potency result in assay [7], in assay [16], in assay [11], in assay [8], in assay [12] and in [13] was “inactive” throughout. Further, the Potency entry in assay [14] and in [9] was “inactive” each time.

Regarding `CCC(C)COC(C)=O` (centres undefined), the result in assay [1], in [3], in [4] and in assay [5] was inactive. Further, the Potency entry in assay [2], in assay [6], in assay [7], in assay [16], in [11] and in assay [8] was “inactive” each time. The Potency result in [12], in assay [13], in assay [14] and in assay [9] was “inactive” in each case.

For `O=c1c(O)c(-c2ccc(O)cc2)oc2cc(O)cc(O)c12`, the compound was called inactive in assay [1], in assay [3], in assay [4] and in assay [5]. Also, the Potency result in assay [2], in assay [10], in assay [6], in [7], in assay [11] and in assay [14] was “inactive” throughout. Further, in assay [9], the Potency result was “inactive”. Moreover, the Potency in [8] was 32.8 µM (active); in assay [12], 11.6 µM (active); in assay [13] it was 36.8 µM (active).

For `CCCCCCCCN`, the compound was classed as inactive in assay [1], in assay [3], in [4] and in [5]. Also, the Potency entry in assay [2], in assay [10], in assay [6], in assay [8], in assay [12] and in [13] was “inactive” throughout. In addition, the Potency entry in [14] and in assay [9] was “inactive” in each case.

The values are drawn from PubChem BioAssay (Tox21).
